Sfp inh: Sfp phosphopantetheinyl transferase inhibition. Q9F4F7. Biochemical Sfp PPTase activity, qHTS. Potency, µM, most hits filed as inhibitors. actives 3.5% (n = 310,000);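 also: the enzyme is Sfp with the accession as filed and its product quenches rhodamine fluorescence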
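Reaction rates are the 30-min fluorescence difference (ex 525, em 598 nm) in wells containing 15 nM Sfp, 5 uM rhodamine-CoA and 12.5 uM BHQ-2-YbbR at pH 7.6 with 10 mM MgCl2.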
ELG1 repair inh: blocks ELG1-dependent DNA repair in HEK293T cells | actives 2.3% (n = 330,000) | HEK293T ELG1-luciferase reporter, luminescence, 16 h; DNA damage induced by 5-fluorouridine | AID 504467 | Potency, µM (highest dose often 46.1 µM), hits mostly inhibitors; also: nearly all actives have a fitted effect of over 55% in size
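HEK293T cells expressing luciferase-tagged ELG1 (2,000/well) received 5-Fluorouridine plus compound or DMSO for 16 hr at 37 °C. Luciferase was read by ONE-Glo luminescence after 30 min at room temperature.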
Coupling enz: coupling enzyme interference in Giardia aldolase counter-screen; coupling enzyme system counterscreen, AmpLite Red fluorescence; activity change, negative = inhibition, % at 58.2 µM, hits read low; AID 2472; actives 0.67% (n = 290,000); in the data active = activity change below about -30%
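Fluorescence at 525 nm excitation and 598 nm emission measured inhibition of the coupled detection system without aldolase. Compounds (at 57.5 uM final) were preincubated 10 min at room temperature with coupling enzyme reagent before a 20 min substrate/AmpLite Red step.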
Giardia kill: kills Giardia lamblia; AID 540267; Giardia lamblia trophozoite viability; actives 0.15% (n = 340,000); activity change, % at 7.66 µM, hits read low; in the data active = activity change below about -80%; inconclusive = between about -30% and that limit;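 also: parasites exposed to compound for two days anaerobically before the ATP read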
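Anaerobic 48 hrs incubation at 37 deg C of 100 trophozoites/well with test compounds; ATPLite 1-Step luminescence, 15-30 min RT, reports cellular ATP as viability.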
ELG1 FLuc counter: luciferase inhibition in cell-free luciferin readout for ELG1 hits. cell-free firefly luciferase luminescence counter-screen, ViewLux. AID 624247. Potency, µM (titrated, usually from 46.1 µM), most hits filed as inhibitors. shares compounds with ELG1 repair inh. actives 3% (n = 350)
ELG1 Luc conf: inhibits ELG1-dependent DNA repair in HEK293T cells, confirmed; shares compounds with ELG1 repair inh; HEK293T ELG1-luciferase levels, luminescence; cells co-treated with 5-fluorouridine; Potency, µM (series often up to 46.1 µM), usual class: inhibitors; actives 68% (n = 670); AID 624248; also: nearly all actives have a fitted effect of over 55% in size
ELG1-Luc MMS: confirmation of human ELG1 repair inhibitors, MMS stimulated; HEK293T luciferase-tagged ELG1 level, MMS stimulated; actives 53% (n = 670); AID 624249; Potency, µM (titrated, usually from 46.1 µM), hits mostly inhibitors; shares compounds with ELG1 repair inh; also: nearly all actives have a fitted effect of over 60% in size
ELG1 5-FU: confirmation of ELG1 repair inhibitors: viability with 5FU; Potency, µM (titrated, usually from 46.1 µM), hits mostly cytotoxic; AID 624250; 670 tested, under 10 active; shares compounds with ELG1 repair inh; cell viability with 5-FU, ELG1-dependent repair;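 also: ELG1-luc HEK293T cells cotreated with 5-fluorouridine at 10 µM final; viability measured 16 h after compound addition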
ELG1 MMS cell: confirmation of ELG1 repair inhibitors: viability with MMS. actives 33% (n = 670). AID 624251. shares compounds with ELG1 repair inh. Potency, µM (highest dose often 46.1 µM), usual class: cytotoxic. Cell viability with MMS, ELG1-dependent DNA repair;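 also: ELG1-luc HEK293T cells co-treated with 10 µM MMS; viability read 16 h after compound addition; nearly all actives have a fitted effect of over 60% in size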
Cell viab unstim: counter-screen for ELG1 repair inhibitors: unstimulated cell viability | Potency, µM (series often up to 45.9 µM), usual class: cytotoxic | shares compounds with ELG1 repair inh | actives 8% (n = 900) | cell viability counter-screen, unstimulated, luminescence;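 also: compound exposure lasted 16 hours before reading; nearly all actives have a fitted effect of over 55% in size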
FLuc enzyme: inhibits purified firefly luciferase, counter-screen for ELG1 hits; Potency, µM (series often up to 57.5 µM), usual class: inhibitors; shares compounds with ELG1 repair inh; purified firefly luciferase, luminescence counter-screen; actives 10% (n = 350)
Large screens that a line does not name were inactive (follow-up assays come after a bar, where shown). Rows were chosen to be rich in hits. Some 5.5% of all compounds tested hit in one or more screens of this group. Unless noted, calls follow the shape of the dose curve; as a rule, active = well fitted curve in the direction sought with a large enough effect; inconclusive = small, poorly fitted or top-dose-only effect, or another doubt; inactive = no such curve, though single readings can be large; an effect the other way counts as inactive or inconclusive.

CCC[N+]1(CC#CCC(c2ccccc2)c2ccccc2)CCCCC1	ELG1 repair inh 2.3µM | ELG1 Luc conf inconclusive | ELG1-Luc MMS 2.2µM | ELG1 5-FU inactive | ELG1 MMS cell 2.8µM | Cell viab unstim inconclusive
Cc1ccc(C(C(=O)NCc2ccccc2)N(Cc2cccs2)C(=O)c2ccc3c(c2)OCCO3)cc1 (configuration not stated)	ELG1 repair inh 2.91µM | ELG1 FLuc counter inactive | ELG1 Luc conf 7.92µM | ELG1-Luc MMS 7.92µM | ELG1 5-FU inactive | ELG1 MMS cell inconclusive | Cell viab unstim inconclusive | FLuc enzyme inactive
COc1ccc(/C=C/c2ccc3ccccc3n2)cc1OC	none (no result: Sfp inh, ELG1 repair inh, Coupling enz, Giardia kill) | ELG1 FLuc counter inactive | Cell viab unstim inconclusive | FLuc enzyme inconclusive
COc1ccc(Cl)cc1NC(=O)C(C)OC(=O)c1ccc(NS(=O)(=O)c2ccc3[nH]c(=O)[nH]c3c2)cc1 (configuration not stated)	ELG1 repair inh 2.91µM | ELG1 Luc conf 2.81µM | ELG1-Luc MMS inactive | ELG1 5-FU inconclusive | ELG1 MMS cell inactive | Cell viab unstim inactive
O=c1cc(C(O)C[N+](=O)[O-])occ1OCc1ccccc1 (configuration not stated)	none (no result: Sfp inh, ELG1 repair inh, Coupling enz)
O=C(CCN1C(=O)NC2(CCCC2)C1=O)Nc1ccc(-c2nc3ccccc3s2)cc1	ELG1 repair inh inconclusive (no result: Sfp inh, Coupling enz) | ELG1 FLuc counter inactive | Cell viab unstim inconclusive | FLuc enzyme 3.66µM
COc1nc(Nc2nc3ccccc3c(=O)[nH]2)nc2ccc(C)cc12	ELG1 repair inh 4.6µM | ELG1 Luc conf 2.2µM | ELG1-Luc MMS 3.1µM | ELG1 5-FU inconclusive | ELG1 MMS cell inactive | Cell viab unstim inactive
COc1ccc(-c2noc(CCCC(=O)NC3CCCC3)n2)cc1	ELG1 repair inh 4.6µM | ELG1 Luc conf inconclusive | ELG1-Luc MMS 5.6µM | ELG1 5-FU inactive | ELG1 MMS cell 7.1µM | Cell viab unstim inconclusive
COc1ccc(N(C)C(=O)c2cn(CC(C)C)c(=O)c3cc(OC)c(OC)cc23)c(OC)c1	ELG1 repair inh 1.5µM | ELG1 FLuc counter inactive | ELG1 Luc conf 1.8µM | ELG1-Luc MMS inactive | ELG1 5-FU inconclusive | ELG1 MMS cell inactive | Cell viab unstim inconclusive | FLuc enzyme inactive
CN(C)c1ccc(NC(=O)CN2CCC(NC(=O)C3CCCCC3)CC2)cc1	none
CCOC(=O)Cn1c(=NC(=O)C(C)C)sc2c(C)cc(C)cc21	ELG1 repair inh 3.3µM | ELG1 Luc conf 14µM | ELG1-Luc MMS inactive | ELG1 5-FU inactive | ELG1 MMS cell inconclusive | Cell viab unstim inconclusive
Cc1ccc(OCCn2cc(/C=C(\C#N)C(=O)NCC3CCCO3)c3ccccc32)cc1 (configuration not stated)	ELG1 repair inh inconclusive
CC(/C=C/C(=O)NO)=C\[C@@H](C)C(=O)c1ccc(N(C)C)cc1	none (no result: ELG1 repair inh, Giardia kill) | ELG1 FLuc counter inactive | Cell viab unstim 14µM | FLuc enzyme inconclusive
Cc1ccc2c(c1)sc1nc(=O)n(-c3ccccc3)c(=O)n12	ELG1 repair inh inconclusive | ELG1 FLuc counter inactive | Cell viab unstim inactive | FLuc enzyme inconclusive
COc1cccc(N2C(=O)C(c3ccccc3)=C(c3nc4ccccc4s3)C2NC(C)=O)c1 (configuration not stated)	ELG1 repair inh 2.3µM | ELG1 FLuc counter inactive | ELG1 Luc conf 3.2µM | ELG1-Luc MMS inactive | ELG1 5-FU inconclusive | ELG1 MMS cell inactive | Cell viab unstim inactive | FLuc enzyme inactive
c1ccc2c(c1)SCc1nnc(-c3ccncc3)n1-2	none
CC(=O)Oc1ccc(-c2nc(-c3ccccc3)no2)cc1	none (no result: Sfp inh, ELG1 repair inh, Coupling enz, Giardia kill) | Cell viab unstim inconclusive
COC(=O)Nc1nc2ccc(C(=O)c3cccs3)cc2[nH]1	Giardia kill inconclusive (no result: ELG1 repair inh) | Cell viab unstim inactive
COC(=O)c1cccc(NC(=O)CSc2nnc(-c3ccco3)o2)c1	none
CSc1nc(N)nc2c1ncn2CC(=O)N1CCN(Cc2c(C)cc(C)cc2C)CC1	ELG1 repair inh 2.3µM (no result: Sfp inh, Coupling enz) | ELG1 Luc conf inconclusive | ELG1-Luc MMS 0.71µM | ELG1 5-FU inactive | ELG1 MMS cell 1.3µM | Cell viab unstim inconclusive
COc1cc(OC)cc(C(=O)OCCCOC(=O)c2cc(OC)cc(OC)c2)c1	none (no result: Coupling enz)
CCN(CC(=O)Nc1c(C(=O)OC)[nH]c2ccc(C)cc12)c1ccc2c(c1)OCO2	Sfp inh 45µM, ELG1 repair inh 4.6µM, Coupling enz -38 | ELG1 Luc conf 7.1µM | ELG1-Luc MMS inconclusive | ELG1 5-FU inconclusive | ELG1 MMS cell inactive | Cell viab unstim inconclusive
CC1=NN(c2ccccc2)C(=O)/C1=C\c1cn(CCC#N)nc1-c1ccc(Cl)cc1	none
COc1ccc(/C=N/NC(=O)c2ccc(C)cc2)cc1CN1CCN(c2ccc(F)cc2)CC1	ELG1 repair inh inconclusive
CC1(C)Cc2c(cnn2-c2ccc(F)cc2)C(NC(=O)CCc2ccncc2)C1 (configuration not stated)	ELG1 repair inh inconclusive
Cc1c(C(=O)O)cccc1-c1ccc(/C=C2/NC(=O)N(c3ccccc3)C2=O)o1	ELG1 repair inh inconclusive
Cc1cccc(NC(=O)CCC(=O)N2CCOCC2)n1	ELG1 repair inh inconclusive (no result: Sfp inh, Coupling enz)
CC(=O)N1c2ccc(S(=O)(=O)N3CCC(C(=O)N4CCN(c5cc(Cl)ccc5C)CC4)CC3)cc2CC1C (configuration not stated)	ELG1 repair inh inconclusive (no result: Coupling enz) | ELG1 FLuc counter inactive | ELG1 Luc conf 14µM | ELG1-Luc MMS inconclusive | ELG1 5-FU inactive | ELG1 MMS cell inactive | Cell viab unstim inconclusive | FLuc enzyme inactive
NC1(C(=O)O)CCC1	Sfp inh inconclusive (no result: ELG1 repair inh, Giardia kill)
CC(=O)N1CCN(CC(=O)Nc2ccccc2C(=O)Nc2ccccc2)CC1	ELG1 repair inh inconclusive (no result: Sfp inh, Coupling enz) | ELG1 Luc conf 3.5µM | ELG1-Luc MMS inactive | ELG1 5-FU inconclusive | ELG1 MMS cell inactive | Cell viab unstim inactive
CSc1ncnc2[nH]ccc12	none (no result: Sfp inh, ELG1 repair inh, Coupling enz)
